Data on 33 compounds can be found in PubChem BioAssay (Tox21).

Values joined by “and” are separate entries in the source; they are usually repeats but may differ in a detail not shown here. Identical values can stand only once. Results filed as inconclusive are left out. Where a structure was tested more than once in an assay, its records may differ in their call. Active and inactive are the calls of the source. The call rests on the fitted dose curve; in most records, active means well fitted curve in the direction sought with a large enough effect in the repeat runs; inconclusive means weak or mixed curves; inactive means no such curve, though single readings can be large; an effect the other way counts as inactive or inconclusive.

A short description of test [1]: qHTS assay to identify small molecule agonists of the RXR signaling pathway - cell viability counter screen (AID 1159529). Further: nearly all actives have a fitted effect of over 50% in size. Further: potency means the concentration at half of the fitted maximal effect. Put shortly:
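RXR-alpha-UAS-bla HEK 293T cells in medium with 2% charcoal-stripped FBS were pre-incubated 5 hr, then compound-treated 16 hr at 37 C. Viability was read by CellTiter-Glo luminescence in the same wells as the beta-lactamase assay, with tetraoctyl ammonium bromide as positive control.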

The nature of test [2]: qHTS assay to identify small molecule antagonists of the retinoid acid receptor (RAR) signaling pathway - cell viability counter screen (AID 1159551). Further: nearly all actives have a fitted effect of over 35% in size. The method, boiled down:
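ATP-based viability, C3RL4 cells, 6 h at 37 C with 1 uM final retinol co-added after compound; luminescence read 30 min post CellTiter-Glo, RT.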
A general note: qHTS replaces the single test concentration by a dilution series.

Test [3] is described as follows: qHTS assay to identify small molecule antagonists of the retinoic acid receptor (RAR) signaling pathway (AID 1159552; further: nearly all actives have a fitted effect of over 50% in size). The method, boiled down:
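Retinol signaling pathway inhibitors screened in C3RL4 RARE-luciferase reporter cells seeded overnight at 37 C, then compounds added with 1 uM (final) retinol as pathway substrate. After 6 hr at 37 C, luciferase luminescence read after 30 min at room temperature.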

Test [4] is described as follows: qHTS assay to identify small molecule agonists of the retinoic acid receptor (RAR) signaling pathway (AID 1159553). Further: potency means the concentration at half of the fitted maximal effect. The conditions noted are these: C3RL4 RARE luciferase reporter, agonist, 6 h; activation: at 73.3 µM (top of the series) unless noted. The method, boiled down: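 Quantitative high-throughput format: the Tox21 10K library was tested on C3RL4 RARE-luciferase cells for 6 hr at 37 C and 5% CO2, with luminescence measured after a 30 min room-temperature reagent step.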

Test [5] in a line: qHTS assay to identify small molecule antagonists of the estrogen related receptor (ERR) signaling pathway from Tox21 library - cell viability counter screen (AID 1224834). Further: nearly all actives have a fitted effect of over 30% in size. Further: potency means the concentration at half of the fitted maximal effect. The method, boiled down:
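Compounds in DMSO were pinned onto ERR cells that had been incubated for 6 h, and the plates were held at 37 C for 17.5 h. CellTiter-Fluor reagent was then added and fluorescence was measured after 30 min.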

Test [6] can be described thus: qHTS assay to identify small molecule antagonists of the estrogen related receptor signaling pathway with the pleiotropic PPARgamma coactivator (PGC) cell viability counter screen (AID 1224822;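 further: viability read after 17.5 h compound exposure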). Put shortly:
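Cytotoxicity in the PGC/ERR cell line is assessed with CellTiter-Fluor, read as fluorescence intensity 30 min after reagent addition, following 17.5 h compound treatment at 37 C.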
On the % scale 0 is the no-effect control and ±100 the full control effect.

On to `C=CC(=O)OCCOC(=O)C=C`, for which the Potency result in test [1], in test [2], in test [3], in test [4] and in test [5] was “inactive” throughout.
As for `CC(C)(C)CC(C)(C)c1ccc(Nc2ccc(C(C)(C)CC(C)(C)C)cc2)cc1`, the activity change, negative = cytotoxicity in test [1] was 2.3% [at 6.97 µM] (inactive); in test [2], 0.648% [at 8.39 µM] (inactive). The activity, negative = inhibition in test [3] is -23.1% [at 8.39 µM] (inactive). Also, in test [4], the activation was -3.08% [at 8.36 µM] (inactive). Moreover, the viability change, negative = cytotoxic in test [5] is 0.525% [at 8.39 µM] (inactive).
Regarding `Oc1c(I)cc(Cl)c2cccnc12`, the Potency is 1.09 µM (active) in test [1]; 76.8 µM (active) and inactive in test [4]; 24.3 µM (active) and 26.6 µM (active) in test [5]. Moreover, the Potency result in test [2] and in test [3] was “inactive” each time.
Consider `O=C(O)c1cc(=O)c2ccccc2o1`, for which the Potency entry in test [1], in test [2], in test [3], in test [4] and in test [5] was “inactive” throughout.
`O=C1CCCCCCCCCCCCCCCO1`: the Potency entry in test [1], in test [2], in test [3] and in test [5] was “inactive” throughout.
As for `CC(C)(C)NSc1nc2ccccc2s1`, the Potency entry in test [1], in test [2], in test [3] and in test [5] was “inactive” in each case. Besides, the activation in test [4] was 7.05% [at 94.8 µM] (active).
On to `O=c1[nH]c(=O)n([C@H]2C[C@H](O)[C@@H](CO)O2)cc1F`, for which the Potency entry in test [1], in test [2], in test [3], in test [4] and in test [5] was “inactive” throughout.
For `Cc1c2ccccc2c(C)c2c1ccc1ccccc12`, the Potency in test [1] was 19.3 µM (active) and 19.5 µM (active); in test [4], 54.5 µM (active); in test [5], 27 µM (active) and 54.5 µM (active). The Potency result in test [2] and in test [3] was “inactive” throughout.
In the case of `Cc1c(C)c2c(c(C)c1OC(=O)c1cccnc1)CC[C@@](C)(CCC[C@H](C)CCC[C@H](C)CCCC(C)C)O2`, the Potency result in test [1], in test [2], in test [3], in test [4] and in test [5] was “inactive” each time.
On to `Clc1ccnc(Cl)n1`, for which the Potency entry in test [1], in test [2], in test [3] and in test [5] was “inactive” each time.
For the compound `O=C(O)c1ccc2cc(C(=O)O)ccc2c1`, the Potency result in test [1], in test [2], in test [3], in test [4] and in test [5] was “inactive” in each case.
Take `CCCCCCCCCCCC(=O)OCC(C)OC(=O)CCCCC(=O)O` (centres undefined): the Potency result in test [1], in test [2], in test [3], in test [4] and in test [5] was “inactive” throughout.
With `C[C@@H](O)[C@H](N)C(=O)O`, the results for the activity change, negative = cytotoxicity in test [1] and in test [2] were 1.63% [at 15.8 µM] (inactive) and -1.86% [at 19 µM] (inactive), respectively. Further, the activity, negative = inhibition in test [3] was 42.8% [at 19 µM] (inactive). Further, in test [4], the Potency result is “inactive”. The viability change, negative = cytotoxic in test [5] is 0.354% [at 19 µM] (inactive).
Consider `Oc1cc(Cl)cc(Cl)c1Cl`, for which the Potency entry in test [1], in test [2] and in test [4] was “inactive” throughout.
For `O=C(/C=C/c1ccccc1)OC/C=C/c1ccccc1`, the Potency entry in test [1], in test [2], in test [3] and in test [5] was “inactive” each time.
For `CCCCOC(=O)CC`, the Potency entry in test [1], in test [2], in test [3], in test [4] and in test [5] was “inactive” in each case.
As to `CCCC(=O)OC(C)(C)Cc1ccccc1`, the Potency entry in test [1], in test [2], in test [3], in test [4] and in test [5] was “inactive” each time.
`CC(C)Cn1cnc2c(N)nc3ccccc3c21`: the results for the activity change, negative = cytotoxicity in test [1] and in test [2] were 1.15% [at 15.8 µM] (inactive) and -0.222% [at 19 µM] (inactive), respectively. Moreover, the activity, negative = inhibition in test [3] is 2.71% [at 19 µM] (inactive). For the same compound, the Potency entry in test [4] is “inactive”. In addition, the viability change, negative = cytotoxic in test [5] is -3.99% [at 19 µM] (inactive).
Consider `OCC(F)(F)F`, for which the Potency result in test [1], in test [2], in test [3] and in test [5] was “inactive” throughout.
Consider `O=S(=O)(O)c1ccc(Nc2nc(Nc3ccc(/C=C/c4ccc(Nc5nc(Nc6ccc(S(=O)(=O)O)cc6)nc(N(CCO)CCO)n5)cc4S(=O)(=O)O)c(S(=O)(=O)O)c3)nc(N(CCO)CCO)n2)cc1`, for which the Potency result in test [1], in test [2], in test [3], in test [4] and in test [5] was “inactive” each time.
For `COc1cc(/C=C/c2ccccc2)oc(=O)c1`, the Potency result in test [1] and in test [2] was “inactive” each time. The Potency in test [4] was 0.564 µM (active).
On to `Cc1ccc(O)c(N)c1`, for which the Potency result in test [1], in test [2] and in test [3] was “inactive” in each case. Moreover, the Potency in test [4] is 21.7 µM (active); in test [5], 61.2 µM (active).
With `CCN1C(=O)c2ccccc2C1Nc1ccc(OCCN2CCCCC2)cc1` (centres undefined), the Potency entry in test [1], in test [2], in test [3], in test [4] and in test [5] was “inactive” each time.
Turning to `COC(=O)c1ccccc1C`, the Potency entry in test [1], in test [2], in test [3], in test [4] and in test [5] was “inactive” in each case.
With `COc1cccc(OC)c1C(=O)O`, the Potency entry in test [1], in test [2] and in test [5] was “inactive” each time.
Take `O=C1CCc2cc(OCCCCc3nnnn3C3CCCCC3)ccc2N1`: the Potency entry in test [1], in test [2] and in test [6] was “inactive” in each case.
Turning to `C=C(C)c1cccc(C(=C)C)c1`, the Potency entry in test [1], in test [2], in test [4] and in test [5] was “inactive” each time.
Take `COC(=O)Nc1nc2ccc(C(=O)c3ccccc3)cc2[nH]1`: the Potency entry in test [1], in test [2] and in test [4] was “inactive” each time.
Take `Cc1c(F)c(N2CCNC(C)C2)cc2c1c(=O)c(C(=O)O)cn2C1CC1` (centres undefined): the Potency result in test [1], in test [2], in test [4] and in test [5] was “inactive” each time.
As to `Cc1ccc(-c2ccccc2)cc1`, the Potency entry in test [1], in test [2], in test [4] and in test [5] was “inactive” throughout.
In the case of `CN1CCC[C@@H]1CCO[C@](C)(c1ccccc1)c1ccc(Cl)cc1`, the values for the Potency in test [1] and in test [5] were 8.49 µM (active) and 26.6 µM (active), respectively. In test [2], the Potency result was “inactive”.
For the compound `CCN(CCN)c1cccc(C)c1`, the Potency entry in test [1], in test [2], in test [4] and in test [5] was “inactive” each time.
As to `Cc1cccc2cccnc12`, the Potency entry in test [1], in test [2], in test [4] and in test [5] was “inactive” in each case.
